Screening data as filed in PubChem BioAssay.
ALR H2O2 inh: blocks human ALR sulfhydryl oxidase activity | P55789 | purified ALR, DTT oxidation, H2O2 HRP-luminol luminescence | inhibition, % (no concentration beside the values) | 3.8% of 290,000 active | AID 485317;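 active = mean replicate inhibition above about 79%, with every replicate also reaching it, limit read from the data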
Target sequence (P55789 whole entry, looked up): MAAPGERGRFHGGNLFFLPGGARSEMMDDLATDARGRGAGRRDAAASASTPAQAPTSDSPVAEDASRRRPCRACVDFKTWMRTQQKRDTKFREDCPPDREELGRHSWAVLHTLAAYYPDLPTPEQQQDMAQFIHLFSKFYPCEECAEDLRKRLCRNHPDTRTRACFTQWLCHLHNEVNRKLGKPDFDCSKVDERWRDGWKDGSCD
SUMO HTRF inh: blocks human SUMOylation mediated by UBC9; P63279; HTRF SUMOylation assay, SAE1/SAE2 + UBC9, in vitro; inhibition, % at 35 µM; 0.36% of 290,000 active; AID 2006; in the data active = inhibition above about 50%, passing the limit was not always enough
NTR1 ag: agonists of human neurotensin receptor NTR1. activation, % at 20 µM. NTR1-U2OS beta-arrestin-GFP spot imaging, agonist mode. 0.17% of 330,000 active;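 active = activation at or above 40% of the spot to cytoplasm intensity ratio, with at least 20 cells analyzed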;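 also: 0% = DMSO without peptide and 100% = 100 nM NTR1 peptide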
Target sequence (P30989 whole entry, looked up): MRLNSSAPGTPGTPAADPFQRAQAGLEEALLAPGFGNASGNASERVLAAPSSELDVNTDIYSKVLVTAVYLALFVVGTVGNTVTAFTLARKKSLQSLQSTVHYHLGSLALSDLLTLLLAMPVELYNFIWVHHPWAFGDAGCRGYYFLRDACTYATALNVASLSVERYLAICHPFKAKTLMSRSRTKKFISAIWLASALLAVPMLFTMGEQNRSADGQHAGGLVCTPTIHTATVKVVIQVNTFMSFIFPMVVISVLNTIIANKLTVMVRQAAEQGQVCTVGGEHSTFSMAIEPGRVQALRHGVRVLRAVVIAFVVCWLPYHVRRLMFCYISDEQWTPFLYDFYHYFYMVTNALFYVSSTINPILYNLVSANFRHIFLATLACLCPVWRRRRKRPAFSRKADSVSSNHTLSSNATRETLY
H9c2 protect: protects H9c2 cardiomyocytes from peroxide injury; 0.63% of 360,000 active; protection from H2O2 cell death, % at 20 µM; H2O2 injury protection, ATPLite, 2 h;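 active = compounds giving at least 50% protection of heart cells from peroxide-induced death in the single-dose screen, raw or plate-pattern-corrected value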;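 also: 0% = DMSO wells with peroxide and 100% = DMSO wells without peroxide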
* hit, by the source's call; x = no result shown. A selection: hits, their analogues and other compounds. The true share with any hit is near 3.9%.

SMILES | ALR H2O2 inh | SUMO HTRF inh | NTR1 ag | H9c2 protect
CCOC(=O)c1cnc(SC2CC(=O)N(c3cccc(OC)c3)C2=O)nc1N (configuration not stated) | 11.9 | -3.8 | -1.3 | 11.7
O=C(CNS(=O)(=O)c1ccc([N+](=O)[O-])cc1)N/N=C/c1ccc(O)cc1O | 50.6 | 7.4 | 7.2 | 54.7*
NC1=NC[C@H](Cc2ccc(O)cc2)N1CCCCC1CCCCC1 | 76.5* | 8.8 | 15.8 | -5.9
CCOc1ccc2nc(-c3ccccc3)nc(SCC(=O)OC)c2c1 | -18.5 | 4.0 | 2.7 | -6.4
CCc1ccc(-c2nc(CSCC(=O)N3CCN(c4ncccn4)CC3)c(C)o2)cc1 | 97.3* | 10.5 | 4.7 | -18.2
COc1ccc(Br)cc1/C=C/C(=O)c1ccc(NC(C)=O)cc1 | x | 6.2 | x | -7.6
CC(C)NC(=O)CSc1nc(Cc2ccccc2)nc2ccccc12 | x | 2.9 | 1.0 | 0.5
S=c1[nH]nc(-c2ccco2)n1/N=C/C(Cl)=C/c1ccccc1 | 96.7* | 22.7 | 7.7 | 0.8
N#C/C(=C\c1ccc(C#N)cc1)C(=O)c1ccccc1 | 92.9* | 16.3 | x | -2.4
CCOc1cccc(C(=O)N/N=C/c2ccoc2)c1 | -0.6 | 11.1 | 0.6 | -8.1
Cc1ccc(C2=NC(C)(C)N=C2SCC(=O)Nc2ccc(Cl)cc2)cc1 | x | 7.7 | 2.8 | -11.6
Cc1ccc(NC2CCCN(C(=O)c3cccnc3)C2)cc1C (configuration not stated) | 92.5* | -16.7 | -1.3 | 3.7
COC(=O)c1ccc(/C=N/Nc2nc3ccccc3[nH]2)cc1 | 51.0 | 22.8 | -0.2 | 0.5
CCN(CCCNC(=O)CN(C)S(=O)(=O)c1cccc2nsnc12)c1ccccc1 | 95.3* | 32.0 | 0.4 | 0.3
CC(C)(/C=N/NC(=O)CSCc1ccccc1Cl)CCC#N | 98.0* | 4.7 | -0.2 | 1.5
Cc1[nH]n(-c2nc(-c3cccc([N+](=O)[O-])c3)cs2)c(=O)c1C | 96.9* | -4.0 | 0.2 | 3.4
O=c1[nH]c(/C=C/c2ccc(Cl)cc2Cl)c([N+](=O)[O-])c(=O)[nH]1 | 97.0* | 25.3 | 0.9 | 3.8
O=C(c1cccc(C(=O)N2CCN(c3ccccc3F)CC2)c1)N1CCN(c2ccccc2F)CC1 | -1.0 | -8.8 | 6.6 | 22.2
COC(=O)c1ccn(CC(=O)NC2CCCCC2)n1 | 93.5* | 3.6 | -0.1 | -1.0
Cc1ccc2c(c1)CCCN2CC(=O)N(C)c1c(N)n(Cc2ccccc2)c(=O)[nH]c1=O | 90.8* | x | -1.5 | 3.9
COc1cc(C(=O)NCC(=O)N/N=C/c2ccc(-c3cccc([N+](=O)[O-])c3)o2)cc(OC)c1OC | x | -7.2 | 0.3 | 66.3*
CCOC(=O)COc1cc(OCC(=O)OCC)c2c3c(c(=O)oc2c1)CCCC3 | -1.4 | -0.8 | 7.8 | 63.5*
O=C(CSc1nc(O)c(Cc2ccccc2)c(=O)[nH]1)Nc1ccccc1 | 98.7* | 19.1 | -0.5 | 2.4
Cc1cccc(NC(=O)CSCC(=O)N2CCCc3ccccc32)c1 | x | x | -0.1 | 1.1
Cn1c(-c2ccc(F)cc2)cnc1SCC(=O)Nc1ccccc1 | 1.1 | -2.1 | 1.1 | -8.9
SMILES | ALR H2O2 inh | SUMO HTRF inh | NTR1 ag | H9c2 protect
Cc1ccc(C)c(-c2cc(C(=O)NC3CC3)c3ccccc3n2)c1 | 94.5* | 8.8 | -1.1 | 2.5
Clc1cncc(Cl)c1N/N=C/c1ccncc1 | x | -2.5 | 3.8 | -6.5
CCOC(=O)c1nc(NNC(=O)c2ccc([N+](=O)[O-])cc2)sc1C | 99.2* | 0.4 | 0.0 | -3.4
CN(C)c1ccc(N/C=C/C(=O)C(C)(C)C)cc1 | 99.4* | -26.8 | -1.0 | -12.1
Cc1ccc(C(=O)N/C(=C/c2cccc([N+](=O)[O-])c2)C(=O)NCC2CCCO2)cc1 (configuration not stated) | -3.7 | 7.3 | 0.3 | 0.5
Cc1ccc(-n2c(O)c(C=Nc3ccccc3-c3n[nH]c(=S)[nH]c3=O)c3ccccc3c2=O)c(C)c1 | 2.2 | 53.3* | 3.1 | -6.4
CS(=O)(=O)N1CCc2cc(C(=O)Nc3ccc(O)cc3)ccc21 | 99.1* | 2.0 | -0.6 | 6.5
CCCN1C2CCCC1CC(NC(=O)c1ccccc1OCC)C2 (configuration not stated) | 0.6 | -10.2 | -0.3 | 1.3
O=C(CNC(=O)c1cccnc1)N/N=C/c1ccc(O)cc1O | 77.9* | -0.3 | 0.9 | 5.9
Nc1ccc(Sc2cnn(-c3ccccc3)c(=O)c2Cl)cc1 | 91.8* | -7.4 | -1.5 | -6.2
Cc1ccc2nc(-c3ccc(Br)o3)oc(=O)c2c1 | 88.9* | -2.8 | 3.8 | 9.3
O=C(O)c1ccc(-n2cccc2/C=N\NC(=O)c2cc3cc(Br)ccc3o2)cc1 | 86.8* | 43.3 | 0.2 | -2.9
Cc1cc(=O)[nH]c(NN=Cc2cc(Br)ccc2O)n1 | x | x | x | 41.8
COc1cc(C(=O)c2ccccc2)c(OC)cc1C(=O)Nc1ccc(O)cc1 | 99.7* | 12.0 | 0.1 | 0.3
CCN(C(=O)CN1CCCc2cc(C)ccc21)c1c(N)n(Cc2ccccc2)c(=O)[nH]c1=O | x | x | x | 10.8
Cc1ccc(CNc2ccc3c(c2)ncn3C(C)(C)C)cc1 | 89.0* | -3.5 | 2.6 | -8.5
Clc1ccc(CSc2nnc(-c3cccnc3)n2Cc2ccco2)c(Cl)c1 | 97.0* | 33.1 | 5.4 | 2.5
COc1ccccc1CC(=O)Nc1cc(Cl)ccc1O | 0.1 | 19.7 | 0.7 | -6.7
O=C(CSc1nc2ccccc2o1)N/N=C/c1ccc(O)c(O)c1 | 88.5* | -12.8 | 2.6 | 66.9*
CCCc1ccc(OCc2ccc(C(=O)Nc3cccc(C)n3)o2)c(OC)c1 | -1.3 | -6.5 | 2.4 | -9.2
COC(=O)c1ccccc1NC(=O)NCc1ccccc1 | -4.2 | 2.1 | -0.5 | 5.9
O=C1/C(=C\c2ccco2)SC(=S)N1C1CCCCC1 | 46.9 | 23.1 | 4.2 | x
COc1cc(C2C(C#N)=C(N)N(c3sc4c(c3C#N)CCCC4)C3=C2C(=O)CC(C)(C)C3)cc(OC)c1OC (configuration not stated) | -0.2 | 15.9 | 14.7 | 6.9
O=C(NC1CC1)c1ccc(CSCc2cccc(F)c2)o1 | 99.1* | -0.7 | 0.4 | 4.1
N#Cc1ccc(OCc2c(-c3ccccc3)nnn2CC(=O)O)cc1 | x | x | x | 7.3
SMILES | ALR H2O2 inh | SUMO HTRF inh | NTR1 ag | H9c2 protect
Cc1nc(SCc2cccc(F)c2)[nH]c(=O)c1C#N | 83.7* | -4.9 | 0.9 | 4.7
CCc1ccccc1NC(=O)C1CCCN(c2ncnc3onc(-c4ccc(F)cc4)c23)C1 (configuration not stated) | -5.5 | 8.2 | -0.6 | -4.2
CN(C)CCCN(C(=O)c1ccco1)c1nc2ccc(Cl)cc2s1 | -4.9 | 3.7 | -0.4 | 5.2
O=C(/C=C/c1ccc(Cl)cc1)Nc1cc(S(=O)(=O)N2CCOCC2)ccc1N1CCOCC1 | -1.0 | x | 5.5 | -2.7
O=C(CN1CCCc2ccccc21)NCc1ccc2c(c1)OCO2 | -9.7 | 0.2 | -2.0 | -2.2
O=C(OCC(=O)N1CCN(c2ccccc2)CC1)c1ccccn1 | 73.7 | 1.0 | x | -4.6
CN(C)CCOC1c2ccccc2CSc2ccccc21 (configuration not stated) | -4.5 | x | -0.1 | 4.9
